# The panel holds about 83,000 compounds, 20% with a hit somewhere; the sample as a whole holds those more often.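 Cells were grown in 96-well plates and exposed to the test compound at a single concentration for 48 hours; results are reported as percent growth, with values below 10 considered active.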 The source made the active and inactive calls.
# Tested on: MDA-MB-435 melanoma
# Assay: NCI-60 one-dose screen, 48 h (100 = growth as untreated, 0 = no growth, -100 = all killed)
# Conditions: 10 µM unless noted
row,Compound,growth
1,COc1cc(C(=O)O)c(O)c(C(C)(C)C)c1,104% (inactive)
2,CC1(C)OC2C(CO)OC(n3ccc(=O)[nH]c3=O)C2O1 (centres undefined),101% (inactive)
3,Cc1cccnc1NC1OC(=O)c2ccccc21 (centres undefined),103% (inactive)
4,NS(=O)(=O)c1cc(=O)[nH]c(=O)[nH]1,105% (inactive)
5,CCC1CCC(C)NC1 (centres undefined),104% (inactive)
6,Cc1ccc2[nH]c3ccccc3c2c1,101% (inactive)
7,C=C1C(=O)C2CCN1CC2,93.7% (inactive)
8,C=CCNC(=S)N/C=C(/C(=O)c1ccccc1)c1ccccc1,98.6% (inactive)
9,CCc1ccccc1C(=O)N(CC)CC,104% (inactive)
10,CN(C)CCOC(=O)Nc1ccc(Cc2ccc(NC(=O)OCCN(C)C)cc2)cc1,76.4% [100 µM] (inactive)
11,CC(C)NC(=O)OCc1c(COC(=O)NC(C)C)c(-c2ccc(Cl)cc2)n2c1CCC2,66.7% (inactive)
12,Nc1ccc2c(c1)Cc1cc(N)c(N)cc1-2,104% (inactive)
13,CCOC(=O)C(=O)CC(=O)c1ccccc1,106% (inactive)
14,CCNc1ncnc2[nH]ncc12,102% (inactive)
15,COc1nc(Nc2cccc(C(F)(F)F)c2)nc(OC)n1,106% (inactive)
16,CC(=O)c1cccc(O)c1,107% (inactive)
17,CC(C)c1ccccc1NC(=O)N1CCC(C(C)C)CC1,91.9% (inactive)

# Tested on: SW-620 colon
# Assay: as above
# Conditions: 10 µM unless noted
row,Compound,growth
1,CC(=O)Nc1ccc(O)c(C)c1,106% (inactive)
2,O=C(c1cccc(C(=O)c2ccc3c4c(cccc24)C(=O)N(c2ccccc2)C3=O)c1)c1ccc2c3c(cccc13)C(=O)N(c1ccccc1)C2=O,104% (inactive)
3,Cc1ccc(S(=O)(=O)Oc2ccc3sc4c(CO)ccc(NCCN(C)C)c4c(=O)c3c2)cc1,-88% [100 µM] (active)
4,O=C1NC(=O)/C(=C\c2ccncc2)N1,99% (inactive)
5,O=C(c1ccccc1O)N1CCCC1,100% (inactive)
6,C1Cc2onc(-c3noc4c3CCC4)c2C1,123% (inactive)
7,O=S(=O)(O)c1ccc(O)c(C2CCCCC2)c1,108% (inactive)
8,CNc1ccccc1C(=O)N/N=C/C=C/c1ccccc1,20.2% (inactive)
9,O=C(O)CC1=CCCCC1,98.2% (inactive)
10,CC(C)c1ccc(C(=O)OCCCl)cc1,106% (inactive)
11,CCCCCCCCNC(=O)C(C)C,93.4% (inactive)
12,Cc1ccc(C)c2c1CCC2=O,93.5% (inactive)
13,CC1(C)CCC(C)(C)NC(=S)N1,111% (inactive)
14,COc1ccc(/C=N/NC(=O)COCC(=O)N/N=C/c2ccc(OC)cc2)cc1,108% (inactive)
15,Cc1ccccc1NC(=O)Oc1ccc(Cl)cc1C(=O)c1ccccc1,98.5% (inactive)
16,CC(=O)c1cccs1,108% (inactive)
17,CSc1cnc2ccccc2n1,93.9% (inactive)
18,CCCC(OC(C)=O)c1ccc2c(c1)OCO2 (centres undefined),109% (inactive)
19,CC(C)N(C(=O)c1ccccc1)C(C)C,104% (inactive)

row,Compound,growth
1,O=C(O)c1ccc(OCc2ccccc2)cc1,107% (inactive)
2,COc1cc(C(=O)O)c(O)c(C(C)(C)C)c1,106% (inactive)
3,CC1(C)OC2C(CO)OC(n3ccc(=O)[nH]c3=O)C2O1 (centres undefined),96.3% (inactive)
4,Cc1cccnc1NC1OC(=O)c2ccccc21 (centres undefined),106% (inactive)
5,NS(=O)(=O)c1cc(=O)[nH]c(=O)[nH]1,109% (inactive)
6,CCC1CCC(C)NC1 (centres undefined),96.9% (inactive)
7,Cc1ccc2[nH]c3ccccc3c2c1,101% (inactive)
8,C=C1C(=O)C2CCN1CC2,67.2% (inactive)
9,C=CCNC(=S)N/C=C(/C(=O)c1ccccc1)c1ccccc1,98.9% (inactive)
10,CCc1ccccc1C(=O)N(CC)CC,105% (inactive)
11,CN(C)CCOC(=O)Nc1ccc(Cc2ccc(NC(=O)OCCN(C)C)cc2)cc1,85.8% [100 µM] (inactive)
12,CC(C)NC(=O)OCc1c(COC(=O)NC(C)C)c(-c2ccc(Cl)cc2)n2c1CCC2,46.6% (inactive)
13,Nc1ccc2c(c1)Cc1cc(N)c(N)cc1-2,100% (inactive)
14,CCOC(=O)C(=O)CC(=O)c1ccccc1,98.4% (inactive)
15,CCNc1ncnc2[nH]ncc12,99.2% (inactive)
16,COc1nc(Nc2cccc(C(F)(F)F)c2)nc(OC)n1,110% (inactive)
17,CC(=O)c1cccc(O)c1,101% (inactive)
18,CC(C)c1ccccc1NC(=O)N1CCC(C(C)C)CC1,107% (inactive)

# Source: PubChem BioAssay (NCI)
